In the supplement of paper PMC10849652:
The full data set covers some 8,800 targets. This sample favours those with a hit. About 0.5% of all pairs of compound and target were hits. Unmarked numbers belong to inactive results.

How the values were obtained:
Experiment in all cases: log2 fold change, soluble protein after heating vs DMSO (PISA); higher = thermal stabilisation; K562 lysate, 10 uM; active = over 0.2 and 3.5 SD of the protein, either way, in both replicates (recomputed)
[1] = compound: C1=CC=C(C=C1)[C@H](COC2=CC3=C(C=C2)NC(=O)N3)NC(=O)C4=CC=CN(C4=O)CC5=CC(=C(C=C5)F)F
Method in brief: (§1)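 Pellets of K562 cells were dounce-homogenised in PBS pH 7.4 with 1 mM MgCl2, and the crude extract was held at 1 mg/mL protein for a 30 min treatment with 10 μM compound. Aliquots were heated for 3 min over 48°C-58°C and pooled before NP-40 was added to 0.5% at 4°C. The supernatant from 21,000xg for 90 min was quantified by TMTpro 16plex LC-MS/MS with channel sums equalised. Values are reported from duplicates as log-two fold change in thermal stability relative to solvent controls.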

[2] = compound: CC1=C(SC2=C1C(=N[C@H](C3=NN=C(N32)C)CC(=O)N)C4=CC=C(C=C4)Cl)C
Method in brief: as §1

[3] = compound: CC1=C2C(=CC=C1)N=C(N(C2=O)C3=CC=CC=C3C)CN4C=NC5=C(N=CN=C54)N
Method in brief: as §1

[4] = compound: Cc1sc2c(c1C)C(c1ccc(Cl)cc1)=N[C@@H](CC(=O)OC(C)(C)C)c1nnc(C)n1-2
Method in brief: as §1

[5] = compound: c1ccc([C@@H]2C[C@H]2NC2CCNCC2)cc1
Method in brief: as §1

UniProt P30837, sequence (P30837 whole entry, looked up): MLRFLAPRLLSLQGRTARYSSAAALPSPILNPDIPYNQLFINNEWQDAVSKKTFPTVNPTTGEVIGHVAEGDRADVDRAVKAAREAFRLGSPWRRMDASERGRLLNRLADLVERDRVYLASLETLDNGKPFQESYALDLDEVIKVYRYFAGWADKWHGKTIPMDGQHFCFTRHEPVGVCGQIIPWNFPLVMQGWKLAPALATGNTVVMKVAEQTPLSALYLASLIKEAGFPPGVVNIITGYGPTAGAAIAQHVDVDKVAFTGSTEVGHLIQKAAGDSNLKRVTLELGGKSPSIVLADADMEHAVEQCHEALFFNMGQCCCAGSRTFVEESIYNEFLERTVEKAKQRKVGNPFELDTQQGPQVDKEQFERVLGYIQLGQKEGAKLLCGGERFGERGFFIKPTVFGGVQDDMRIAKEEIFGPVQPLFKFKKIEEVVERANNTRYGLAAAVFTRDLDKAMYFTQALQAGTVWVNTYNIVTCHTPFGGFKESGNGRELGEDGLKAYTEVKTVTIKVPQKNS
UniProt Q5JTZ9, sequence (Q5JTZ9 whole entry, looked up): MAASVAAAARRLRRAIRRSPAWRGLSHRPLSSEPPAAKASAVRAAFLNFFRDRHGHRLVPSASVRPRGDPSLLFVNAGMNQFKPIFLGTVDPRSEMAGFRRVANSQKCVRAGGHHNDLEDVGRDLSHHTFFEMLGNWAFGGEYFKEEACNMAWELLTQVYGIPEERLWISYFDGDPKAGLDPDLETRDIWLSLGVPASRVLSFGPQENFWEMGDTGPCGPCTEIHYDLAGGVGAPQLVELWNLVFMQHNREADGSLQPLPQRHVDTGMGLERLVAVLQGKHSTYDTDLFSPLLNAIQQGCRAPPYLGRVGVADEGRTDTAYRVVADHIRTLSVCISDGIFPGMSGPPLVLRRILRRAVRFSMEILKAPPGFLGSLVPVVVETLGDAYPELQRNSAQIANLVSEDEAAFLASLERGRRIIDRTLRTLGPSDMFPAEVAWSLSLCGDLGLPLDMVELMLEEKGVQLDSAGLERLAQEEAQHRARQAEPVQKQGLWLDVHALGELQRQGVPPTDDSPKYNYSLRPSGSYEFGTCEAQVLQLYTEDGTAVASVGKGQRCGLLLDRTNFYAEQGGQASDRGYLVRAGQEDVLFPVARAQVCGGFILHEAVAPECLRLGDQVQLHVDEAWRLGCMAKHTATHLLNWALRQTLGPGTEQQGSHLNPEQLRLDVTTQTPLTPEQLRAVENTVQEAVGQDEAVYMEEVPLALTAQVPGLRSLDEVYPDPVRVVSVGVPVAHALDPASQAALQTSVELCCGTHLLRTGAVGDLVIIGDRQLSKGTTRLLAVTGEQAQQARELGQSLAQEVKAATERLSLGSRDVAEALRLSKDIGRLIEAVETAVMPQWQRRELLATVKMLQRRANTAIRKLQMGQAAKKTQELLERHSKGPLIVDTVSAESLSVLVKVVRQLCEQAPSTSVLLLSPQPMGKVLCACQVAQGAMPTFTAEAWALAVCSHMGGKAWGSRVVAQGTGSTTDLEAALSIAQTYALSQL
UniProt Q9BVK2, sequence (Q9BVK2 whole entry, looked up): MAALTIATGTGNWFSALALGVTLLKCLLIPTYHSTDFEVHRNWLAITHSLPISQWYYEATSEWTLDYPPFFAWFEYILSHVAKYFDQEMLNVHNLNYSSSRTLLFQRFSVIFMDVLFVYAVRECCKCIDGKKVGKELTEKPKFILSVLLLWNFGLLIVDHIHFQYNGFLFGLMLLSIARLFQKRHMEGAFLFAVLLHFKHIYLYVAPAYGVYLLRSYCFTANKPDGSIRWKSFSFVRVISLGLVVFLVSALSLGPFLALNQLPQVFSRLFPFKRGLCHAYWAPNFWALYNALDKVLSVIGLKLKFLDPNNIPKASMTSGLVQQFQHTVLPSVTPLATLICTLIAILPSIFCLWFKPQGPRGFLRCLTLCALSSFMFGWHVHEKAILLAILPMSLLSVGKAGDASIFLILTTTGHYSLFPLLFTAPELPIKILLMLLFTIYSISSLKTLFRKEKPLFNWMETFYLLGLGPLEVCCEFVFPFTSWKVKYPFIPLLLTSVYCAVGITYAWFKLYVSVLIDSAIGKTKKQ
UniProt Q12904, sequence (Q12904 whole entry, looked up): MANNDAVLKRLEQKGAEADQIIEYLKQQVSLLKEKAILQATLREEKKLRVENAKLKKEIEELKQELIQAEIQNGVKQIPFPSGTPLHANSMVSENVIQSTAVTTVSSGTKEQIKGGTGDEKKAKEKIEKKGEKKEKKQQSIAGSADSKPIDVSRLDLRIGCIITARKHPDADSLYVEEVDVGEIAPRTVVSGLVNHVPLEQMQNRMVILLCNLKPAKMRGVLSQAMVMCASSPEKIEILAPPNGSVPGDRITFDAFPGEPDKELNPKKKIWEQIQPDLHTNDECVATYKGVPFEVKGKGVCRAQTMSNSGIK
UniProt Q9UJX3, sequence (Q9UJX3 whole entry, looked up): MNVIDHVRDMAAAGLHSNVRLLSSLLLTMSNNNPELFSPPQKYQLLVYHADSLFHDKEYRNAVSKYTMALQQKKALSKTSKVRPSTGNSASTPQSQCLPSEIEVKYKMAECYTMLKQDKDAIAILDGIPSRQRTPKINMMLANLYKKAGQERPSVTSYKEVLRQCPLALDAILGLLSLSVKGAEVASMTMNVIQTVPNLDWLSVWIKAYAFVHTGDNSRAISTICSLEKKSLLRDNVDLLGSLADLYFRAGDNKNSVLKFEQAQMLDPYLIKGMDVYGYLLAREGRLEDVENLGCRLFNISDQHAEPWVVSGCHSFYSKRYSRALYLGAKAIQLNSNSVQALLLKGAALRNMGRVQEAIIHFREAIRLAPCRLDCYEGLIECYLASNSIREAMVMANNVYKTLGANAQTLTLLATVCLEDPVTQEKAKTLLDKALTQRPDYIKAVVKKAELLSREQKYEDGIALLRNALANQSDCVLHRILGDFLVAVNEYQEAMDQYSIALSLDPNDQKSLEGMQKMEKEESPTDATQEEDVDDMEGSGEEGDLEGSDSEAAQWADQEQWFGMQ
UniProt Q9NWB6, sequence (Q9NWB6 whole entry, looked up): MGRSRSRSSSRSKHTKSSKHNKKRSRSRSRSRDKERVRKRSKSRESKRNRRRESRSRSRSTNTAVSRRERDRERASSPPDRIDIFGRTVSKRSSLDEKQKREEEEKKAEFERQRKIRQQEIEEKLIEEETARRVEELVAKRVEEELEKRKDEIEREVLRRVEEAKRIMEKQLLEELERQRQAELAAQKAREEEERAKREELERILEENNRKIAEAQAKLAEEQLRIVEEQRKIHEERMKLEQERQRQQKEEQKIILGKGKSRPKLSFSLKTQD
UniProt O60488, sequence (O60488 whole entry, looked up): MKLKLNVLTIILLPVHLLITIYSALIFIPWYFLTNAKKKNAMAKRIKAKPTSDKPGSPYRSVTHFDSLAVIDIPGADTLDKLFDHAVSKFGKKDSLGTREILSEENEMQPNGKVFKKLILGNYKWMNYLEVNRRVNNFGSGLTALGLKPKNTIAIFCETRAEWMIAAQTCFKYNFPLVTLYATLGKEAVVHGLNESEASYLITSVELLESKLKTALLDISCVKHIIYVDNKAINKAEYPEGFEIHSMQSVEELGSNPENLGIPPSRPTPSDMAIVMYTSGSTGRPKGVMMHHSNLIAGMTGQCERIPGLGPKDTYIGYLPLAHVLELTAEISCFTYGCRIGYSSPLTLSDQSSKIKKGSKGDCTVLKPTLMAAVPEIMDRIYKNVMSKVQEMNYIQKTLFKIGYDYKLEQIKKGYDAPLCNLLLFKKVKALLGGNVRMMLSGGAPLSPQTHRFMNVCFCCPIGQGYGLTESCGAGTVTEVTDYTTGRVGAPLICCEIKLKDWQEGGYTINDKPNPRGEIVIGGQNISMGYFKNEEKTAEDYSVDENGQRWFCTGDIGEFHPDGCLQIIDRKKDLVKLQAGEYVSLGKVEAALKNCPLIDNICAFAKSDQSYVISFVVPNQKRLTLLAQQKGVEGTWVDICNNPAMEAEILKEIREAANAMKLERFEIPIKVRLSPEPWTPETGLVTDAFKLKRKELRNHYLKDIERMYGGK
UniProt Q9H1I8, sequence (Q9H1I8 whole entry, looked up): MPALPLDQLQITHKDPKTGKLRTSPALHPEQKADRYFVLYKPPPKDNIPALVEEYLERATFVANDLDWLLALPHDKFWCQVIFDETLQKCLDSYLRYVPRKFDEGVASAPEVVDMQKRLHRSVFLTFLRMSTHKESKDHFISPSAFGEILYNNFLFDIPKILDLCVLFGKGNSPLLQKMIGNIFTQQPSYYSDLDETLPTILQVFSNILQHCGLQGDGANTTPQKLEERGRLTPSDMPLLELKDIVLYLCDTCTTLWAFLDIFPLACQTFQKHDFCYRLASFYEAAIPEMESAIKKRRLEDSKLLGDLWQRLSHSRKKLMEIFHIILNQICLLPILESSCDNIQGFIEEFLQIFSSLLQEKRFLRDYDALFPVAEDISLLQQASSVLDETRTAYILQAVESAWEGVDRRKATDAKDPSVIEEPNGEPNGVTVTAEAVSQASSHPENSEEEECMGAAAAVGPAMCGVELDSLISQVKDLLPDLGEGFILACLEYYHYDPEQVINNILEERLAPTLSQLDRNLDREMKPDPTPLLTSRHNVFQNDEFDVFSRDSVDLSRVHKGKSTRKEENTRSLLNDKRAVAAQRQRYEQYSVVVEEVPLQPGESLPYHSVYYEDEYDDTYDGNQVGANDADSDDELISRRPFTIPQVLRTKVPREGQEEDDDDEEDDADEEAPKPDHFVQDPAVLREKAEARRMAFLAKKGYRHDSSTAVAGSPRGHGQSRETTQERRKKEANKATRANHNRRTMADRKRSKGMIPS
UniProt Q9BTT0, sequence (Q9BTT0 whole entry, looked up): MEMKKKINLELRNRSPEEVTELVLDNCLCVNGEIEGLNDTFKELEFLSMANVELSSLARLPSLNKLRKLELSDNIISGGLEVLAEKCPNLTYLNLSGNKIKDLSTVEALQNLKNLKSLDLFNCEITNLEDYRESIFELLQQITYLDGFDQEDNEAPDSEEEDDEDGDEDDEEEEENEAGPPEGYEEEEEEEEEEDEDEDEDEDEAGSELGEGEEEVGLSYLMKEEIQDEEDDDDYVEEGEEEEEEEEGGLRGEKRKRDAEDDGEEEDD

Row | Target | log2 fold change [1] | log2 fold change [2] | log2 fold change [3] | log2 fold change [4] | log2 fold change [5]
1 | AHCYL1 (UniProt O43865) | -0.011 | -0.003 | -0.011 | 0.034 | 0.006
2 | ARFGAP1 (UniProt Q8N6T3) | 0.037 | -0.091 | 0.149 | -0.081 | -0.127
3 | AIMP1 isoform 2 (UniProt Q12904) | -0.033 | 0.01 | 0.006 | 0.029 | 0.044
4 | ABL2 (UniProt P42684) | -0.026 | 0.016 | 0 | -0.14 | -0.105
5 | AKAP8 (UniProt O43823) | -0.02 | 0.073 | -0.016 | -0.009 | -0.014
6 | AP1G2 (UniProt O75843) | 0.082 | -0.09 | 0.016 | 0.028 | -0.099
7 | APOB (UniProt P04114) | -0.009 | 0.039 | 0.023 | -0.168 | -0.109
8 | ARL15 (UniProt Q9NXU5) | 0.02 | -0.005 | 0.018 | -0.009 | 0.269
9 | APOBEC3C (UniProt Q9NRW3) | -0.003 | 0.032 | 0.013 | 0.014 | -0.062
10 | ALDH18A1 (UniProt P54886) | -0.018 | -0.032 | 0.019 | -0.005 | 0.034
11 | AFF1 isoform 2 (UniProt P51825) | -0.109 | 0.133 | -0.006 | -0.087 | -0.118
12 | ALG8 (UniProt Q9BVK2) | 0.034 | 0.001 | 0.059 | -0.013 | -0.008
13 | ABHD17A isoform 2 (UniProt Q96GS6) | -0.053 | -0.02 | 0.011 | -0.025 | -0.069
14 | AKT1 (UniProt P31749) | 0.011 | -0.028 | -0.028 | -0.009 | 0.013
15 | ARL8A (UniProt Q96BM9) | 0.038 | -0.02 | -0.157 | 0.093 | 0.1
16 | ANAPC7 (UniProt Q9UJX3) | -0.008 | -0.003 | -0.002 | 0.023 | 0.048
17 | ALDH1B1 (UniProt P30837) | 0.143 | -0.021 | 0.006 | 0.049 | 0.019
18 | ARAF (UniProt P10398) | 0.012 | -0.002 | -0.078 | 0 | 0.002
19 | ACSL4 (UniProt O60488) | -0.058 | 0.046 | 0.032 | -0.106 | 0.038
20 | AKT2 (UniProt P31751) | 0.011 | 0.003 | 0.031 | 0.02 | 0.028
21 | ANKRD40 (UniProt Q6AI12) | 0.133 | 0.072 | 0.536 | -0.156 | 0.053
22 | ABCD3 (UniProt P28288) | 0.178 | -0.094 | 0.016 | 0.013 | 0.01
23 | APEX1 (UniProt P27695) | 0.055 | 0.007 | -0.007 | 0.086 | 0.131
24 | ABI1 isoform 9 (UniProt Q8IZP0) | -0.013 | -0.008 | -0.006 | -0.004 | -0.117
25 | AARS2 (UniProt Q5JTZ9) | 0.014 | -0.076 | 0.026 | 0.041 | 0.045
26 | ARGLU1 (UniProt Q9NWB6) | 0.049 | 0.009 | 0.036 | -0.026 | 0.074
27 | ACACB (UniProt O00763) | -0.018 | 0.002 | 0.01 | 0.074 | 0.014

Row | Target | log2 fold change [1] | log2 fold change [2] | log2 fold change [3] | log2 fold change [4] | log2 fold change [5]
28 | AP3D1 isoform 5 (UniProt O14617) | 0.042 | -0.027 | 0.003 | 0.025 | -0.028
29 | AK2 (UniProt P54819) | 0.046 | -0.013 | 0.01 | 0.051 | -0.015
30 | ADRM1 (UniProt Q16186) | -0.005 | 0.007 | -0.001 | -0.026 | 0.016
31 | ANP32A (UniProt P39687) | 0.007 | 0.02 | 0 | 0.07 | -0.033
32 | ACIN1 isoform 5 (UniProt Q9UKV3) | -0.002 | 0.019 | 0.013 | -0.01 | 0.012
33 | ALG13 (UniProt Q9NP73) | -0.015 | -0.018 | 0.09 | 0.037 | -0.087
34 | ANLN (UniProt Q9NQW6) | 0.04 | -0.014 | 0.053 | 0.015 | 0.005
35 | ACAA1 (UniProt P09110) | -0.004 | 0.007 | -0.005 | 0.046 | -0.003
36 | ACTG1 (UniProt I3L4N8) | -0.042 | -0.082 | -0.098 | -0.245 | 0.218
37 | AKAP8L (UniProt Q9ULX6) | 0.011 | -0.005 | -0.001 | 0.018 | -0.02
38 | ARAP1 (UniProt Q96P48) | 0.022 | -0.008 | 0.048 | 0.013 | -0.015
39 | ARHGEF1 (UniProt M0QZR4) | -0.046 | 0.006 | -0.017 | -0.017 | 0.004
40 | AGTPBP1 (UniProt Q9UPW5) | 0.131 | -0.13 | 0.051 | -0.042 | 0.03
41 | ACADM isoform 2 (UniProt P11310) | -0.071 | -0.035 | 0.043 | 0.017 | 0.013
42 | ACLY (UniProt P53396) | 0.011 | 0.03 | 0.004 | 0.03 | 0.023
43 | ADK (UniProt P55263) | 0.059 | -0.035 | 0.051 | -0.036 | -0.133
44 | AMD1 (UniProt P17707) | -0.027 | 0.01 | -0.017 | 0.005 | -0.019
45 | ABCC5 (UniProt O15440) | 0.087 | -0.052 | -0.108 | -0.099 | 0.115
46 | ANKRD27 (UniProt Q96NW4) | -0.025 | 0.022 | -0.011 | 0.042 | -0.002
47 | ARMCX3 (UniProt Q9UH62) | 0.015 | 0.009 | 0.029 | -0.074 | 0.053
48 | ANP32E (UniProt Q9BTT0) | 0.043 | -0.005 | -0.053 | -0.038 | 0.026
49 | ADAMTS5 (UniProt Q9UNA0) | 0.032 | 0.115 | 0 | -0.136 | -0.481 (active)
50 | ALDH2 (UniProt P05091) | 0.029 | -0.028 | -0.022 | -0.018 | 0.01
51 | AKR1B1 (UniProt P15121) | 0.015 | 0.066 | 0.059 | -0.146 | -0.049
52 | ASCC2 (UniProt Q9H1I8) | 0.181 | 0.063 | -0.027 | -0.019 | 0.076
53 | ALG3 (UniProt Q92685) | 0.002 | -0.006 | 0.048 | -0.035 | -0.127
